Assay results taken from PubChem BioAssay.
Activity calls are given as the source filed them.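 How the source made its calls: active means growth inhibition above 50% at the single 2 µM test dose, taken to imply half-maximal potency below 2 µM; inactive means the rest.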

Test: antimalarial activity against Dd2 strain (AID 2302);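 further: 0% = DMSO untreated growth and 100% = chloroquine plus artemisinin killed control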
Settings: P. falciparum Dd2 in RBCs, LDH growth readout, 72 h; at 2 µM; hits give high values

Question: Which growth inhibition does the source give for CC(C)c1ccc(CN(C)CCCCNC(=O)c2ccc(NC(=O)c3ccc(Cl)cc3)cc2)cc1 here?
Answer: 0% (inactive)

Question: Which growth inhibition does the source give for CC(C)n1c(C2CCN(CC3CCN(C(=O)/C=C/c4ccc(Cl)c(Cl)c4)CC3)CC2)nc2ccccc21 here?
Answer: 7% (inactive)

Question: With Cn1nc(C(F)(F)F)c(-c2ccc(F)cc2)c1NC(=O)Nc1ccc(F)cc1F as the molecule, how does the growth inhibition read?
Answer: 98% (active)

Question: For COc1cccc2sc(N3CCN(C(=O)c4ccc([N+](=O)[O-])o4)CC3)nc12, which growth inhibition is on record?
Answer: 67% (active)

Question: Which growth inhibition does the source give for COc1ccc2nccc(NC(=O)CNCc3ccc(-c4ccccc4)cc3)c2c1 here?
Answer: 35% (inactive)

Question: For O=C(Nc1ccc(Cn2ncc(N3CCCNCC3)c(Cl)c2=O)cc1)Nc1cc(Cl)cc(Cl)c1, which growth inhibition is on record?
Answer: 17% (inactive)

Question: Which growth inhibition does the source give for COc1cc(C(=O)Nc2nc3ccccc3[nH]2)ccc1OCC(=O)Nc1cccc(C(F)(F)F)c1 here?
Answer: 33% (inactive)

Question: For O=C(NCC1CC1)C1CCN(C(c2ccccc2)c2ccc(Cl)c(Cl)c2)CC1 (stereo not given), which growth inhibition is on record?
Answer: 96% (active)

Question: With CN1CCN(CCCN(Cc2cccc(-c3cccc(CNCCc4ccccc4)c3)c2)C(=O)Nc2ccccc2)CC1 as the molecule, how does the growth inhibition read?
Answer: 82% (active)

Question: For O=C(Nc1ccc(F)c(C(F)(F)F)c1)N[C@H]1CCN(CCCCCNC(=O)[C@@H]2C[C@H]2c2ccc(Cl)c(Cl)c2)C1, which growth inhibition is on record?
Answer: 0% (inactive)

Question: With CC(Cc1ccc(OCc2ccccc2)cc1)Nc1nc2ccccc2c(=O)[nH]1 (stereo not given) as the molecule, how does the growth inhibition read?
Answer: 96% (active)

Question: With CCCCCCP(=O)(COc1ccc(CCN(CC(O)COc2cccc3[nH]c(C(N)=O)cc23)CC(O)COc2cccc3[nH]c(C(N)=O)cc23)cc1)OCCCC (stereo not given) as the molecule, how does the growth inhibition read?
Answer: 97% (active)

Question: For Cc1cc(N[C@@H](CC(C)C)C(=O)NCCOc2ccccc2)nc(Nc2ccccc2)n1, which growth inhibition is on record?
Answer: 9% (inactive)

Question: With Cc1cccc2[nH]c(-c3cccc(-c4cccc(CNCc5cccc(N)c5)c4)c3)nc12 as the molecule, how does the growth inhibition read?
Answer: 73% (active)

Question: For Cc1ccc(-n2[nH]c(C)c(N=Nc3cccc(-c4cccc(NC(=O)OC(C)(C)C)c4)c3O)c2=O)cc1C, which growth inhibition is on record?
Answer: 21% (inactive)

Question: For O=C(Nc1ccc(NC2=NCCN2)cc1)Nc1ccc(NC2=NCCN2)cc1, which growth inhibition is on record?
Answer: 72% (active)

Question: Which growth inhibition does the source give for CCn1c(-c2nonc2N)nc2cnc(Oc3cccc(NC(=O)c4ccc(OCCN5CCCC5)cc4)c3)cc21 here?
Answer: 1% (inactive)

Question: Which growth inhibition does the source give for CC[C@H](C)CNC(=O)c1cncc(-c2cccc(CNCCCc3ccccc3)c2)c1 here?
Answer: 0% (inactive)

Question: Which growth inhibition does the source give for COc1ccc(-c2cccc(NC(=O)c3cccc(Cl)c3)c2)cc1CN1CCCN(C)CC1 here?
Answer: 99% (active)

Question: With Cc1cccc2[nH]cc(C3CCN(CCC4CCN(C(=O)/C=C/c5ccc(Cl)c(Cl)c5)CC4)CC3)c12 as the molecule, how does the growth inhibition read?
Answer: 8% (inactive)

Question: Which growth inhibition does the source give for Cc1ccc(-c2noc(COc3ccccc3C(=O)NC3CCCC3)n2)cc1 here?
Answer: 92% (active)

Question: Which growth inhibition does the source give for COc1ccc(NC(=O)[C@H](Cc2ccccc2)Nc2cc(C)nc(NCc3ccccc3C)n2)cc1 here?
Answer: 71% (active)

Question: Which growth inhibition does the source give for CC1CCCN1Cc1cccc(-c2ccc(C(=O)NCCOc3ccccc3)s2)c1 (stereo not given) here?
Answer: 0% (inactive)

Question: With COc1ccc(-c2cccc(NC(=O)c3ccc(Cl)cc3)c2)cc1CN1CCNCC1 as the molecule, how does the growth inhibition read?
Answer: 22% (inactive)

Question: For CC(C)(C)Cn1cc(-c2ccc(C(=O)NCCc3ccc(S(C)(=O)=O)cc3)cc2)c(N)n1 (tested in a mixture with another compound), which growth inhibition is on record?
Answer: 10% (inactive)

Question: For CCCC[C@@H](C(=O)NCCc1ccc(Cl)cc1)N1C(=O)CCC1C(=O)Nc1ccc(Cl)c(Cl)c1 (stereo not given in full), which growth inhibition is on record?
Answer: 2% (inactive)

Question: With COc1ccc(-c2csc(NC(=O)CCC(=O)O)n2)cc1OC as the molecule, how does the growth inhibition read?
Answer: -2% (inactive)

Question: For CCN(CC)CCOc1ccc(C(O)(C#CC(O)(c2ccc(C)cc2)c2ccc(OCCN(CC)CC)cc2)c2ccc(C)cc2)cc1 (stereo not given), which growth inhibition is on record?
Answer: 98% (active)

Question: With COCc1nc(-c2ccccc2)nc(N2CCN(C(=O)NC(C)C)CC2)c1Cc1ccccc1F as the molecule, how does the growth inhibition read?
Answer: 94% (active)

Question: For CN(C)c1ccc(-c2csc(C(=O)NCC3CCN(CCC(C)(C)C)C3)c2)cc1 (stereo not given), which growth inhibition is on record?
Answer: 16% (inactive)

Question: For N#Cc1ccc(-c2cnc3ccc(NCc4ccc(S(N)(=O)=O)cc4)nn23)cc1, which growth inhibition is on record?
Answer: 100% (active)

Question: For O=C(N[C@@H]1C[C@H]1c1ccccc1)N(CCCn1ccnc1)Cc1csc(-c2ccc(CNCc3ccccc3)cc2)n1, which growth inhibition is on record?
Answer: 20% (inactive)

Question: Which growth inhibition does the source give for Cc1nnc2c(NC(=O)/C=C/c3ccc(OC(F)(F)F)cc3)cc3cc(Cl)ccc3n12 here?
Answer: 99% (active)

Question: For CCn1c(C(C)C)cc2c3c(N)nc(N)nc3ccc21, which growth inhibition is on record?
Answer: -2% (inactive)

Question: With Cc1cccc2[nH]c(-c3ccc(-c4ccc(NC(=O)Nc5ccc(Cl)cc5)cc4)s3)nc12 as the molecule, how does the growth inhibition read?
Answer: 100% (active)
